# PubChem BioAssay (Tox21)
# Values joined by “and” are separate entries in the source; they are usually repeats but may differ in a detail not shown here. Equal values may be shown once. Records with an inconclusive call do not appear. A call without a number means that no potency is given here. More than one record can exist for a structure, and the calls need not agree. Active and inactive are the calls of the source. Unless noted, the call rests on the fitted dose curve; in most records, active means well fitted curve in the direction sought with a large enough effect in the repeat runs; inconclusive means weak or mixed curves; inactive means no such curve, though single readings can be large; an effect the other way counts as inactive or inconclusive.
# Columns and labels:
# [1] = qHTS assay for identifying genotoxic compounds that show differential cytotoxicity against isogenic chicken DT40 cell lines with known DNA damage response pathways - wild type cell line (AID 743012); further: nearly all actives have a fitted effect of over 60% in size; further: potency means the concentration at half of the fitted maximal effect
# Procedure, shortened: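 Viability by ATP luminescence (CellTiter-Glo, 30 min RT) after 40 h compound treatment at 37 C/5% CO2, using 300 parental DNA repair-proficient DT40 cells per well.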
# [2] = qHTS assay for identifying genotoxic compounds that show differential cytotoxicity against isogenic chicken DT40 cell lines with known DNA damage response pathways - Rev3 mutant cell line (AID 743014); further: nearly all actives have a fitted effect of over 55% in size; further: potency means the concentration at half of the fitted maximal effect
# [3] = qHTS assay for identifying genotoxic compounds that show differential cytotoxicity against isogenic chicken DT40 cell lines with known DNA damage response pathways - Rad54/Ku70 mutant cell line (AID 743015); further: nearly all actives have a fitted effect of over 60% in size; further: potency means the concentration at half of the fitted maximal effect
# [4] = qHTS assay to identify small molecule antagonists of the androgen receptor (AR) signaling pathway - cell viability counter screen (AID 743033; further: nearly all actives have a fitted effect of over 45% in size)
# [5] = biological target: Androgen receptor (Homo sapiens) (UniProt P10275); assay: qHTS assay to identify small molecule agonists of the androgen receptor (AR) signaling pathway (AID 743036; active means well fitted activation curve with a large enough effect in the signal ratio in the repeat runs, with a control signal flat, not every such curve was filed as active; the % refers to the signal ratio)
# Chain of Androgen receptor (Homo sapiens) (P10275 whole entry, looked up): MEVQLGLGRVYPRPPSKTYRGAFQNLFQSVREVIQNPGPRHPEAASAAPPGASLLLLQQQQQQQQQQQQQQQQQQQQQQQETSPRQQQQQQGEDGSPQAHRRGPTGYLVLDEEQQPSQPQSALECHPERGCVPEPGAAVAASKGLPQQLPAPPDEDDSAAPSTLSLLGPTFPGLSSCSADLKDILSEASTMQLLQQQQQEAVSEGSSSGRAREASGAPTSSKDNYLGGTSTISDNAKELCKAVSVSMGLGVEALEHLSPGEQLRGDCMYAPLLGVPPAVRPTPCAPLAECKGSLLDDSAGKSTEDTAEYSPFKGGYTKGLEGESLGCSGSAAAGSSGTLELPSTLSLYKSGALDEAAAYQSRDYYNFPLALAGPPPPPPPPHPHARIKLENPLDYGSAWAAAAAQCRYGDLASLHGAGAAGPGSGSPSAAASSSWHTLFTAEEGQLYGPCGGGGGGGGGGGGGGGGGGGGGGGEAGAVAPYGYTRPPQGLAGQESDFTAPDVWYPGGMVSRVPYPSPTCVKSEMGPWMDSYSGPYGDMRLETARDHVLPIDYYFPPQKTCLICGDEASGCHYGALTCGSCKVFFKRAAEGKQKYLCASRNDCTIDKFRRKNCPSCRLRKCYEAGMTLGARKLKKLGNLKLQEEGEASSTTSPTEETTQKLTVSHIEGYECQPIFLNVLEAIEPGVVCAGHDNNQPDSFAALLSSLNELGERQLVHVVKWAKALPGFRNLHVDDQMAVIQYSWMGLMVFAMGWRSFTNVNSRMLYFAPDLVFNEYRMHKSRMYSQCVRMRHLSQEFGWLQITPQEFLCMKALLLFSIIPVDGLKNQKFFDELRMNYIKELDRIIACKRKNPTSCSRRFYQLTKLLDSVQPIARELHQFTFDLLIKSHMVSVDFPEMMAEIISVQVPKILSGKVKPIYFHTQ
# Procedure, shortened: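 HEK293 cells stably carrying a UAS-driven beta-lactamase reporter (GeneBLAzer AR-UAS-bla-GripTite) were plated at 2,000 cells/well, rested 4 h at 37C, then exposed to compounds in DMSO for 16 h. LiveBLAzer B/G FRET substrate was added for 2 h at room temperature; fluorescence read.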
# [6] = biological target: Androgen receptor (Homo sapiens) (UniProt P10275); assay: qHTS assay to identify small molecule agonists of the androgen receptor (AR) signaling pathway using the MDA cell line (AID 743040; further: nearly all actives have a fitted effect of over 20% in size); conditions: MDA-kb2 AR-luc cells, MMTV luciferase, 16 h; activity change: at 70.3 µM (top of the series), stronger effect = higher value
# Procedure, shortened: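 Agonist activity is measured as luciferase luminescence in human MDA-kb2 cells whose MMTV reporter responds to both AR and GR. Compounds in DMSO incubate 16 h at 37C, 0% CO2, and ONE-Glo is read after 30 min.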
# [7] = qHTS assay to identify small molecule antagonists of the androgen receptor (AR) signaling pathway using the MDA cell line - cell viability counter screen (AID 743041; further: nearly all actives have a fitted effect of over 45% in size)
# Procedure, shortened: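 qHTS viability read-out; MDA-kb2 AR-luc; R1881-stimulated; 16 h exposure at 37C, 0% CO2; CellTiter-Fluor, 30 min; fluorescence intensity.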
# [8] = biological target: Androgen receptor (Homo sapiens) (UniProt P10275); assay: qHTS assay to identify small molecule antagonists of the androgen receptor (AR) signaling pathway using the MDA cell line (AID 743042; further: nearly all actives have a fitted effect of over 55% in size)
# Procedure, shortened: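 MDA-kb2 cells (human breast carcinoma, stably carrying an MMTV-luciferase reporter responsive to AR and GR) were plated at 3,000 cells/well and preincubated 5 hr at 37C, then given compound plus R1881 agonist for 16 h. ONE-Glo luminescence was read.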
# [9] = qHTS assay to identify small molecule antagonists of the thyroid receptor (TR) signaling pathway - cell viability counter screen (AID 743064); further: nearly all actives have a fitted effect of over 50% in size; further: potency means the concentration at half of the fitted maximal effect
# Procedure, shortened: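 GH3.TRE-Luc rat pituitary cells carrying a TRE-luciferase reporter were treated with compound plus 1 nM T3 (final) for 23.5 h at 37 °C. Viability was then read in the same wells by CellTiter-Fluor fluorescence after a further 30 min.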
# [10] = qHTS assay to identify small molecule antagonists of the thyroid receptor (TR) signaling pathway (AID 743065); further: nearly all actives have a fitted effect of over 55% in size; further: potency means the concentration at half of the fitted maximal effect
# Procedure, shortened: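 GH3.TRE-Luc rat pituitary cells carrying two TR response elements driving luciferase were plated for 4 h, given compound plus 1 nM T3 (final), and incubated 23.5 h at 37 C. ONE-Glo luminescence measured reporter inhibition; CellTiter-Fluor fluorescence tracked cytotoxicity.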
# [11] = tested on: thyroid hormone receptor (rat, GH3 cells); assay: qHTS assay to identify small molecule agonists of the thyroid receptor (TR) signaling pathway (AID 743066; calls by dose curve)
# [12] = qHTS assay to identify small molecule antagonists of the estrogen receptor alpha (ER-alpha) signaling pathway - cell viability counter screen (AID 743074; calls by dose curve; further: nearly all actives have a fitted effect of over 45% in size)
# [13] = qHTS assay to identify small molecule antagonists of the estrogen receptor alpha (ER-alpha) signaling pathway using the BG1 cell line - cell viability counter screen (AID 743081);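 further: compound given together with 17beta-estradiol as the ER stimulus; nearly all actives have a fitted effect of over 45% in size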
# Aromatase (Homo sapiens) = Aromatase (Homo sapiens) (UniProt P11511); assay: qHTS assay to identify aromatase inhibitors (AID 743083); further: nearly all actives have a fitted effect of over 55% in size
# Chain of Aromatase (Homo sapiens) (P11511 whole entry, looked up): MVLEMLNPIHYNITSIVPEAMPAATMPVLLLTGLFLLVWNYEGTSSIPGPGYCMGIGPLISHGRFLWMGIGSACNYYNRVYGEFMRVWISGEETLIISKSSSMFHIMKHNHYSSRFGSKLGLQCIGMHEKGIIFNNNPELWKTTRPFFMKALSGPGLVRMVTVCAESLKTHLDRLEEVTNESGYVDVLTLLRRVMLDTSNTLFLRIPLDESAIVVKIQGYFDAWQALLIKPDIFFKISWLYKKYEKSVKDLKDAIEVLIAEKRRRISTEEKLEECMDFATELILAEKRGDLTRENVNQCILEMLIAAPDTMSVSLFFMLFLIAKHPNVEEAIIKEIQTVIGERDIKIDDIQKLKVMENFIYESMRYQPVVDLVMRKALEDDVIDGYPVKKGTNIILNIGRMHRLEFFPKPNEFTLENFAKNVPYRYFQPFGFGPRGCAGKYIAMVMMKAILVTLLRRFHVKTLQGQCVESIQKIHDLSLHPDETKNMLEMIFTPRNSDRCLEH
# [14] = qHTS assay to identify small molecule antagonists of the glucocorticoid receptor (GR) signaling pathway - cell viability counter screen (AID 720693); further: nearly all actives have a fitted effect of over 55% in size
# [15] = biological target: Estrogen receptor (Homo sapiens) (UniProt P03372); assay: qHTS assay to identify small molecule agonists of the estrogen receptor alpha (ER-alpha) signaling pathway (AID 743075; calls by dose curve)
# Chain of Estrogen receptor (Homo sapiens) (P03372 whole entry, looked up): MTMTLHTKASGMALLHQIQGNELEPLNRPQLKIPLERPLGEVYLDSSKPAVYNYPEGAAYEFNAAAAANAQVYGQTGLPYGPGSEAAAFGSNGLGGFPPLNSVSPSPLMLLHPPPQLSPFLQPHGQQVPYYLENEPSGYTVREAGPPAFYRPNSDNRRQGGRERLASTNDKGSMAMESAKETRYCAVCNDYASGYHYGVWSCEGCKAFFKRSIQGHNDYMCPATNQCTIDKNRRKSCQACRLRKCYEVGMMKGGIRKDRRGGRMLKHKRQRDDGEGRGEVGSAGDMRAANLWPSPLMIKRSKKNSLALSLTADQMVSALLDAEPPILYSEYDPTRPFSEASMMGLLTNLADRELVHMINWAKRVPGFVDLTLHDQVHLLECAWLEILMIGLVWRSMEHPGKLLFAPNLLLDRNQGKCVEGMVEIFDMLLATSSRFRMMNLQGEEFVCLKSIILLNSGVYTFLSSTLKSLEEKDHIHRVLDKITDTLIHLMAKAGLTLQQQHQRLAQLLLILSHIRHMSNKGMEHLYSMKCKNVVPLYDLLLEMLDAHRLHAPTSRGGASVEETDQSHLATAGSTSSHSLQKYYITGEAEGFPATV
# [16] = biological target: Estrogen receptor (Homo sapiens) (UniProt P03372); assay: qHTS assay to identify small molecule agonists of the estrogen receptor alpha (ER-alpha) signaling pathway using the BG1 cell line (AID 743079); further: nearly all actives have a fitted effect of over 20% in size; further: potency means the concentration at half of the fitted maximal effect
# [17] = qHTS assay to identify small molecule antagonists of the estrogen receptor alpha (ER-alpha) signaling pathway using the BG1 cell line (AID 743080; calls by dose curve;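 further: BG1 cells stimulated with 17beta-estradiol alongside compound; nearly all actives have a fitted effect of over 25% in size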; further: potency means the concentration at half of the fitted maximal effect)
# Procedure, shortened: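 BG1-Luc-4E2 cells (endogenous full-length ER-alpha, 4xERE luciferase) hormone-starved 5 days in charcoal-stripped FBS, plated 4,000/well for 24 h, then compound plus 17beta-estradiol for 21.5 h at 37 C; ONE-Glo luminescence read.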
# [18] = biological target: Estrogen receptor (Homo sapiens) (UniProt P03372); assay: qHTS assay to identify small molecule antagonists of the estrogen receptor alpha (ER-alpha) signaling pathway (AID 743069; active means well fitted curve in the direction sought with a large enough effect in the signal ratio in the repeat runs, not every such curve was filed as active; the % refers to the signal ratio)
# Procedure, shortened: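 Screening used a UAS-driven beta-lactamase reporter integrated into HEK293 cells expressing ER-alpha, stimulated with 17beta-estradiol alongside test compounds over 18 hr at 37C; signal came from LiveBLAzer B/G FRET fluorescence.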
Compound,Potency [1],Potency [2],Potency [3],Potency [4],Potency [5],Potency [6],Potency [7],Potency [8],Potency [9],Potency [10],Potency [11],Potency [12],Potency [13],Potency (Aromatase (Homo sapiens)),Potency [14],Potency [15],Potency [16],Potency [17],Potency [18]
CCCCC(CC)COC(=O)c1ccc(C(=O)OCC(CC)CCCC)c(C(=O)OCC(CC)CCCC)c1 (stereo not given),inactive,inactive,inactive,inactive,inactive,inactive,inactive,inactive,inactive,inactive,inactive,inactive,inactive,inactive,,,,,
CC(C)(c1cc(Cl)c(O)c(Cl)c1)c1cc(Cl)c(O)c(Cl)c1,inactive,inactive,inactive,,,,inactive,,inactive and 61.1 µM (active),21.7 µM (active) and 48.6 µM (active),,,inactive,inactive,inactive,,,,
CNC(=O)Oc1cccc2c1OC(C)(C)O2,inactive,inactive,inactive,inactive,,,inactive,,inactive,,,inactive,inactive,inactive,inactive,inactive,inactive,inactive,
CCOC(=O)C(C)OC(=O)c1cc(Oc2ccc(C(F)(F)F)cc2Cl)ccc1[N+](=O)[O-] (stereo not given),24.3 µM (active),27.3 µM (active),21.7 µM (active),inactive,,,inactive,,inactive,,inactive,inactive,inactive,inactive,inactive,inactive,,48.3 µM (active),
CCCCCc1cc(O)cc(O)c1,inactive,inactive,,inactive,,,inactive,,inactive,,inactive,inactive,inactive,inactive,inactive,,,,
COP(=S)(OC)Oc1ccc([N+](=O)[O-])cc1,,,,inactive,,,inactive,,inactive,inactive,inactive,inactive,inactive,inactive,inactive,inactive,48.6 µM (active) and inactive,inactive,inactive
Oc1cc(Cl)c(Cl)cc1Cl,inactive,inactive and 68.6 µM (active),inactive and 61.1 µM (active),inactive,,,inactive,,inactive,inactive,inactive,inactive,inactive,inactive,inactive,,,,
CCCCN(CC)c1c([N+](=O)[O-])cc(C(F)(F)F)cc1[N+](=O)[O-],inactive,inactive,inactive,inactive,,,inactive,,54.5 µM (active),,inactive,inactive,inactive,inactive,inactive,,,,
CCCCNC(=O)n1c(NC(=O)OC)nc2ccccc21,9.64 µM (active) and 8.63 µM (active),5.42 µM (active) and 6.86 µM (active),6.82 µM (active) and 8.63 µM (active),,inactive,inactive,inactive,inactive,,7.66 µM (active) and 8.63 µM (active),inactive,inactive,inactive,inactive,,inactive,34.4 µM (active),inactive,inactive
C=CCc1ccc(OC)cc1,inactive,26.5 µM (active),inactive,inactive,,,inactive,,inactive,inactive,inactive,inactive,inactive,inactive,,,,,
c1nc[nH]n1,inactive,inactive,inactive,inactive,,,inactive,,inactive,,,inactive,inactive,inactive,,inactive,inactive,inactive,inactive
CC1(C)C(C=C(Cl)Cl)C1C(=O)OC(C#N)c1cccc(Oc2ccccc2)c1 (stereo not given),,inactive,61.1 µM (active),inactive,,,inactive,,inactive,,inactive,inactive,inactive,inactive,,inactive,inactive,inactive,inactive
CCN(CC)N=O,inactive,inactive,inactive,inactive,,,inactive,,inactive,inactive,inactive,inactive,inactive,inactive,,,,,
CCC(C)c1ccc(O)cc1 (stereo not given),inactive,inactive and 61.1 µM (active),inactive and 43.3 µM (active),inactive,,,inactive,,inactive,inactive,inactive,inactive,inactive,,,,,,
c1ccc(N=Nc2ccccc2)cc1,inactive,inactive,inactive,inactive,,,inactive,,inactive,inactive,inactive,inactive,inactive,inactive,,,,,
